Test results as given in PubChem BioAssay (Tox21).
Results filed as inconclusive are left out. The source made the active and inactive calls. Calls come from the whole dose curve; as a rule, active = well fitted inhibition curve with a large enough effect in the repeat runs; inconclusive = weak or mixed curves; inactive = no such curve, though single readings can be large or run the other way.

What follows are compounds tested against Cytochrome P450 2D6 (Homo sapiens) (UniProt P10635) (assay: Cytochrome P450 Family 2 Subfamily D Member 6 (CYP2D6) small molecule antagonists: luciferase reporter qHTS assay (AID 1671196; note: nearly all actives have a fitted effect of over 50% in size)). Conditions: P450-Glo CYP2D6 enzyme assay, luciferin luminescence, 1 h; series mostly up to 115 µM; activity change, negative = inhibition: at the top concentration.
Source text: U.S. Tox21 Program National Center for Advancing Translational Sciences [NCATS] U.S. Environmental Protection Agency [EPA] National Institutes of Environmental Health Sciences [NIEHS] National Toxicology Program [NTP] U.S. Food and Drug Administration [FDA] Tox21 Assay Overview: Cytochrome P450 (CYP) enzymes are membrane-bound hemeproteins that play a key role in metabolism of drugs and xenobiotics. Evaluation of the effect of chemicals on CYP isozymes is useful to minimize the adverse drug reactions and toxicities in drug development process. Tox21 chemicals were tested for their effect on CYP enzyme activities by using P450-Glo (TM) screening systems (Promega Corporation, Madison, WI). These systems provide a luminescent method containing proluciferin substrates and are converted to luciferin products by CYP isozymes. The luciferin products formed are detected with a luciferin detection reagent, and the amount of light produced is proportional to CYP activity. P450-Glo (TM) CYP2D6 screening system (Catalog. No. V9890) was used to detect the compounds that interfere in CYP2D6 activity.
Tox21 Assay Protocol Summary: Two ul of enzyme-substrate mix was dispensed into medium binding white/solid 1536-well plates (Greiner Bio-One North America Inc., Monroe, NC) using a BioRaptr Flying Reagent Dispenser (FRD, Beckman Coulter, Brea, CA). […] The assay plates were incubated at room temperature for 10 min. Then 2 ul of NADPH regeneration solution was added to each well of the assay plates using an FRD and incubated at room temperature for 1 h. The reaction was stopped by adding 4 ul of detection reagent using an FRD and after 20 min incubation at room temperature the luminescence signal was measured using a ViewLux plate reader (Perkin Elmer, Shelton, CT). Data were expressed as relative luminescence units.
% is set by controls: 0 for no effect and ±100 for the full control effect; potency is the fitted concentration of half-maximal effect.

Sequence of Cytochrome P450 2D6 (Homo sapiens) (P10635 whole entry, looked up): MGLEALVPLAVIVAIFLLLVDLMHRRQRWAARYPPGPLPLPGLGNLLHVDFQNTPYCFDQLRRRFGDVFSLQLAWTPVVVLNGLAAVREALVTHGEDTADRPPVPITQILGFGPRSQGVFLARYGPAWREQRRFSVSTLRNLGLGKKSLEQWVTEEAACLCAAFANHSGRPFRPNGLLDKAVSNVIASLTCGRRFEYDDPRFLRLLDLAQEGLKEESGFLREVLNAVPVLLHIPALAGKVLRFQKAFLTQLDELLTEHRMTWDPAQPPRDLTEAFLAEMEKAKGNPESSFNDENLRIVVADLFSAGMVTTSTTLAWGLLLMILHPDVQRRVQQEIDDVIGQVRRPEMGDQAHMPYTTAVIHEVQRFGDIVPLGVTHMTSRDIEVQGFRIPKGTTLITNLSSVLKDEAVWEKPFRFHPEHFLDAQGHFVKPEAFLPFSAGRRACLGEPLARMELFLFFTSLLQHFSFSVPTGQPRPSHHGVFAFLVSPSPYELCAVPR

Row | Structure (SMILES) | activity change, negative = inhibition | Potency
1 | C=CCCCCCCCCC(=O)OCCCC | -3.49% (inactive) | –
2 | CC(=O)OC1CCCCC1C(C)(C)C (stereo not given) | -5.37% (inactive) | –
3 | COS(=O)(=O)O | 0.089% (inactive) | –
4 | C/C=C(\C)C(C)=O | 2.9% (inactive) | –
5 | COC(=O)CCCCC(=O)O | -0.613% (inactive) | –
6 | CC1=NN(c2ccc(S(=O)(=O)O)cc2)C(=O)C1 | -1.55% (inactive) | –
7 | O=C1CCC(=O)N1Cl | -9.64% (inactive) | –
8 | C[C@@H](O)C(=O)O | -8.72% (inactive) | –
9 | c1ccc2c(CC3=NCCN3)cccc2c1 | – | 9.77 µM (active)
10 | CC(C)C[C@@H]1[C@H](c2ccccc2)OC(=O)N1CCCN1CCCCCC1 | – | 0.436 µM (active)
11 | CCCCCC/C=C/C(=O)OC | -2.68% (inactive) | –
12 | Cn1c(=O)c2[nH]c(Br)nc2n(C)c1=O | -13.8% [at 53 µM] (inactive) | –
13 | Cn1nnc2c(C(N)=O)ncn2c1=O | -22.3% [at 53 µM] (inactive) | –
14 | CC1CCc2c(N3CCC(O)CC3)c(F)cc3c(=O)c(C(=O)O)cn1c23 (stereo not given) | -7.04% [at 53 µM] (inactive) | –
15 | OC1(c2ccc(Cl)cc2)CCNCC1 | – | 5.49 µM (active)
16 | COC(=O)/C=C\C(=O)O | -17.8% (inactive) | –
17 | O=C(O)CONC(=O)c1ccccc1 | -8.64% (inactive) | –
18 | CCC/C=C(\C=O)CC | -16.7% (inactive) | –
19 | CNCCS(=O)(=O)O | -13.5% (inactive) | –
20 | CC(Oc1cc(Cl)ccc1Cl)C(=O)O (stereo not given) | -17.8% (inactive) | –

Row | Structure (SMILES) | activity change, negative = inhibition | Potency
21 | c1ccc(B(c2ccccc2)c2ccccc2)cc1 | – | 31.7 µM (active)
22 | Nc1nnnn1-c1ccccc1 | -14.2% [at 53 µM] (inactive) | –
23 | O=C(O)[C@H](O)c1ccccc1 | -1.36% [at 53 µM] (inactive) | –
24 | CCCCC1CCC(O)CC1 (stereo not given) | -6.36% (inactive) | –
25 | CC(C)[C@H]1CC[C@H](C)C[C@@H]1O | -1.52% (inactive) | –
26 | Cc1ccnc(N)c1 | -22% (inactive) | –
27 | Cn1c(=O)c2c(ncn2CCO)n(C)c1=O | 1.06% [at 53 µM] (inactive) | –
28 | C=C(C)[C@@H]1CC=C(C)CC1 | -12.1% (inactive) | –
29 | CCC(=O)CC | -0.378% (inactive) | –
30 | CC(CO)(CO)CO | – | 28.6 µM (active)
31 | O=C1OCCO1 | 1.39% (inactive) | –
32 | O=C(O)c1cc2ccccc2nc1C(=O)O | -9.01% (inactive) | –
33 | CCC(C)OC(C)CC (stereo not given) | 3.45% (inactive) | –
34 | CC1OCCC1=O (stereo not given) | -0.473% (inactive) | –
35 | CC(=O)CCc1ccc(OC(C)=O)cc1 | -10.6% (inactive) | –
36 | CCCCCCCCCCCCCBr | -8.89% (inactive) | –
37 | CCC(C)C(C)=O (stereo not given) | – | 34.8 µM (active)
38 | CC(C)COC(=O)c1ccccc1 | -24.9% (inactive) | –
39 | Cc1ccc(C)c([N+](=O)[O-])c1 | -26.2% (inactive) | –
40 | CCC(=O)Oc1ccc2c(c1)CC[C@@H]1[C@@H]2CC[C@@]2(C)[C@H]1C[C@@H](OC(=O)CC)[C@@H]2OC(=O)CC | -15.3% [at 53 µM] (inactive) | –
